Paper PMC4336329 (PLoS ONE, 2015)
In all, about 310,000 compounds went through this assay and about 14,000 (4.5%) showed an effect of 50% or more. Effects have a minus sign here. The sample holds strong results, similar compounds and a random draw of the others, so the mix is not that of the screen.

These molecules were tested against human ether-à-go-go-related gene (hERG) potassium channel (human, UniProt Q12809) (assay: primary screen, population patch clamp on CHO cells stably expressing hERG; higher = less effect of the substance).
Sequence of human ether-à-go-go-related gene (hERG) potassium channel (Q12809 whole entry, looked up): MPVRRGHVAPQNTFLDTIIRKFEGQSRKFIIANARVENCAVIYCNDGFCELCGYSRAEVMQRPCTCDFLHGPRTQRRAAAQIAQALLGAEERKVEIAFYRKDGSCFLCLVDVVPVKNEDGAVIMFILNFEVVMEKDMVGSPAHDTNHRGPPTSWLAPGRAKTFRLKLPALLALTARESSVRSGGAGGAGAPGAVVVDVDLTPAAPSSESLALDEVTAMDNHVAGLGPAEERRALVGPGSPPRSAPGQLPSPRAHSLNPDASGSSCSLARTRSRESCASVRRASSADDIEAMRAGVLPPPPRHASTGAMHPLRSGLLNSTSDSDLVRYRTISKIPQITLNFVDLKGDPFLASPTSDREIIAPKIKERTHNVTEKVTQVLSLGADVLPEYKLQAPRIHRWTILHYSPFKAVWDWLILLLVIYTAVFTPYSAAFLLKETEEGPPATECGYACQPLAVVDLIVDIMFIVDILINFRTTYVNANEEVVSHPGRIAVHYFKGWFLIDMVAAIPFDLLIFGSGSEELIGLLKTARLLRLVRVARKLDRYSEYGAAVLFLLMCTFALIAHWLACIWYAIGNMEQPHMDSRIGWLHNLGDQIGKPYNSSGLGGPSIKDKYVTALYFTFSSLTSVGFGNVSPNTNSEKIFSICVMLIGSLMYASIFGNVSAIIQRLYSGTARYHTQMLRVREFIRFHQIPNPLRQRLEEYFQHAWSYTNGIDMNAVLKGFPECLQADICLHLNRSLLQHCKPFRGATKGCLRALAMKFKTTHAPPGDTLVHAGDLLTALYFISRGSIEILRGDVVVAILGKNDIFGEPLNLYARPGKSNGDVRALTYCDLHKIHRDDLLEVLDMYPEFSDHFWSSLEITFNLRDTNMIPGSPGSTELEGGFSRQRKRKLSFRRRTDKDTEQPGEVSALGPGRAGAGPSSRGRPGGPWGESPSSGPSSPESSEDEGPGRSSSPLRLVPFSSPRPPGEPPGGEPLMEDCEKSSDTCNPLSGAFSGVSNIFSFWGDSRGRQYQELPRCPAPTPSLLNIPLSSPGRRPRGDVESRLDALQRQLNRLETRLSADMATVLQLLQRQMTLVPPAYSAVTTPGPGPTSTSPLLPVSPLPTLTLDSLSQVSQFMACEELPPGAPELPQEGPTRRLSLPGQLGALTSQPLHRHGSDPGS
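Further: peak tail current of the secondary pulse compared with the same well before compound.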

Compared with `N#Cc1nc(COc2ccc(F)cc2)oc1N1CCN(Cc2ccccc2)CC1`, `N#Cc1nc(COc2ccc(Cl)cc2)oc1N1CCN(Cc2ccccc2)CC1` is higher in “hERG current change (%, negative = inhibition) at 10uM” value: -75.3% for the first, -1.08% for the second.

First: CN1CCN(c2oc(COc3ccc(-c4ccccc4)cc3)nc2C#N)CC1
Second: CCN1CCN(c2oc(COc3ccc(-c4ccccc4)cc3)nc2C#N)CC1
The “hERG current change (%, negative = inhibition) at 10uM” value of the first is higher: -19% for the first, -55.8% for the second.

Compared with `COc1ccc(N2CCN(c3oc(COc4ccc(Cl)cc4)nc3C#N)CC2)cc1`, `CCN1CCN(c2oc(COc3ccc(Cl)cc3)nc2C#N)CC1` is lower in “hERG current change (%, negative = inhibition) at 10uM” value: -2.55% for the first, -77% for the second.

First: N#Cc1nc(COc2ccc(F)cc2)oc1N1CCCC1
Second: N#Cc1nc(COc2ccc(Cl)cc2)oc1N1CCCC1
The “hERG current change (%, negative = inhibition) at 10uM” value of the first is lower: -46.7% for the first, -38.9% for the second.

First: Cc1ccc(OCc2nc(C#N)c(N3CCCCC3)o2)cc1
Second: Cc1ccc(OCc2nc(C#N)c(N3CCCC3)o2)cc1
The “hERG current change (%, negative = inhibition) at 10uM” value of the first is higher: -4.24% for the first, -62.8% for the second.

Going from `N#Cc1nc(COc2ccccc2)oc1N1CCN(Cc2ccccc2)CC1` to `Cc1ccc(OCc2nc(C#N)c(N3CCN(Cc4ccccc4)CC3)o2)cc1`, the “hERG current change (%, negative = inhibition) at 10uM” value rises from -21.9% to -6.23%.

Going from `CC1=CC(C)[C@@H]2COC(c3ccc(O)cc3)[C@H]1C2C` (some centres unmarked) to `C/C(=C/c1ccccc1)C(=O)N1CC(C)OC(C)C1` (centres unmarked), the “hERG current change (%, negative = inhibition) at 10uM” value rises from 4.96% to 11.7%.

Compared with `Cc1ccc(N2CC(C(=O)NCc3nnnn3-c3ccc(C)c(C)c3)CC2=O)cc1` (centres unmarked), `Cc1ccc(NC(=O)c2c(-c3ccccc3Cl)noc2C)nc1` is higher in “hERG current change (%, negative = inhibition) at 10uM” value: -19.8% for the first, 1.56% for the second.

Going from `Cc1ccc(S(=O)(=O)NC(=O)C2CCCCC2)cc1` to `COc1ccc(NC(=O)COC(=O)c2cc(Cl)ccc2O)cc1S(=O)(=O)N1CCCCC1`, the “hERG current change (%, negative = inhibition) at 10uM” value falls from 14.3% to 10.5%.

Going from `O=C(COc1ccc2ccccc2c1)NCCNC(=O)COc1ccc2ccccc2c1` to `COc1cccc(N(CC(=O)NC(C)c2ccccc2)S(C)(=O)=O)c1` (centres unmarked), the “hERG current change (%, negative = inhibition) at 10uM” value rises from 17.2% to 22.3%.

First: O=C(c1cc(-c2ccccc2)on1)N1CCCC1
Second: CC(CN1CCCCC1)c1ccccc1.O=C(O)C(=O)O (centres unmarked)
The “hERG current change (%, negative = inhibition) at 10uM” value of the first is lower: 9.39% for the first, 13.1% for the second.

Compared with `O=C(NCc1ccc2c(c1)OCO2)c1ccc2c(c1)OCCO2`, `O=C(Nc1nc(-c2cccs2)cs1)C1=COCCO1` is lower in “hERG current change (%, negative = inhibition) at 10uM” value: 8.03% for the first, -15.9% for the second.

Compared with `CC(CN1CCN(Cc2ccccc2)CC1)c1ccccc1.O=C(O)C(=O)O` (centres unmarked), `CC(CN1CCN(C/C=C/c2ccccc2)CC1)c1ccccc1.O=C(O)C(=O)O` (centres unmarked) is lower in “hERG current change (%, negative = inhibition) at 10uM” value: -14% for the first, -59.6% for the second.

First: CC(C(=O)Nc1cccc(S(=O)(=O)N2CCOCC2)c1)N1CCN(C/C=C/c2ccccc2)CC1 (centres unmarked)
Second: CC(C(=O)Nc1cccc([N+](=O)[O-])c1)N1CCN(C/C=C/c2ccccc2)CC1 (centres unmarked)
The “hERG current change (%, negative = inhibition) at 10uM” value of the first is higher: -75% for the first, -75.6% for the second.

Compared with `CC(=O)c1ccc(S(=O)(=O)NCC(=O)N2CCN(C/C=C/c3ccccc3)CC2)cc1`, `CC(=O)Nc1ccc(S(=O)(=O)N[C@@H](C)C(=O)N2CCN(C/C=C/c3ccccc3)CC2)cc1` is higher in “hERG current change (%, negative = inhibition) at 10uM” value: -38.7% for the first, -31.8% for the second.

Going from `CC(C(=O)N(C)Cc1ccccc1)N1CCN(C/C=C/c2ccccc2)CC1` (centres unmarked) to `CC(C)C(NC(=O)c1ccccc1)C(=O)N1CCN(C/C=C/c2ccccc2)CC1` (centres unmarked), the “hERG current change (%, negative = inhibition) at 10uM” value rises from -78.9% to -41.2%.

Compared with `CC(C(=O)Nc1cccc(S(=O)(=O)N2CCOCC2)c1)N1CCN(c2ccc(F)cc2)CC1` (centres unmarked), `CC(C(=O)Nc1cccc(S(=O)(=O)N2CCOCC2)c1)N1CCN(C)CC1` (centres unmarked) is higher in “hERG current change (%, negative = inhibition) at 10uM” value: -40.3% for the first, -5.23% for the second.

Going from `CC(=O)c1ccc(NC(=O)C(C)N2CCN(C/C=C/c3ccccc3)CC2)cc1` (centres unmarked) to `CNC(=O)NC(=O)C(C)N1CCN(C/C=C/c2ccccc2)CC1` (centres unmarked), the “hERG current change (%, negative = inhibition) at 10uM” value rises from -71.4% to -63%.

Going from `COc1ccc(N2CCN(C(C)C(=O)N(C)Cc3ccccc3)CC2)cc1` (centres unmarked) to `COc1ccccc1/C=C/C=N/N1CCN(c2ccccn2)CC1`, the “hERG current change (%, negative = inhibition) at 10uM” value rises from -17.3% to -2.4%.

First: CCc1nnc(NC(=O)c2ccc(S(=O)(=O)N(CC)Cc3ccccc3)cc2)o1
Second: O=C(Nc1nnc(-c2ccc(Cl)cc2)o1)Nc1ccccc1F
The “hERG current change (%, negative = inhibition) at 10uM” value of the first is lower: -12.9% for the first, 1.31% for the second.

First: CCCCC(=O)Nc1ccc2c(c1)C(=O)NC2=O
Second: CCCCCC(=O)Nc1ccc(-c2csc(C)n2)cc1
The “hERG current change (%, negative = inhibition) at 10uM” value of the first is lower: 2.21% for the first, 18.7% for the second.

Going from `O=C(COC(=O)c1cccnc1Cl)NCC1CCCO1` (centres unmarked) to `Cc1cccc(CS(=O)(=O)Cc2ccc(C(=O)O)o2)c1`, the “hERG current change (%, negative = inhibition) at 10uM” value rises from 10.8% to 16.5%.

Compared with `COC(C(=O)Nc1cccc([N+](=O)[O-])c1)c1ccccc1` (centres unmarked), `CC(C(=O)Nc1cccc([N+](=O)[O-])c1)n1nnc2ccccc21` (centres unmarked) is lower in “hERG current change (%, negative = inhibition) at 10uM” value: 1.56% for the first, -33.5% for the second.

First: CCCCNC(=O)N1CCN(C/C=C/c2ccccc2)CC1
Second: CC(C)NC(=S)N1CCN(C/C=C/c2ccccc2)CC1
The “hERG current change (%, negative = inhibition) at 10uM” value of the first is lower: -29.9% for the first, -15.5% for the second.

Compared with `Cc1nc(SCC(N)=O)[nH]c(=O)c1Cc1ccc(OC(C)C)cc1`, `CCn1c(SCC(=O)N=Nc2c(O)[nH]c3ccccc23)nnc1-c1ccc(C(C)(C)C)cc1` is lower in “hERG current change (%, negative = inhibition) at 10uM” value: 3.98% for the first, -5.11% for the second.

Compared with `N=C1/C(=C/c2coc3ccccc3c2=O)C(=O)N=C2SC(c3ccco3)=NN12`, `N=C1/C(=C\c2coc3ccccc3c2=O)C(=O)N=C2SC(c3ccncc3)=NN12` is lower in “hERG current change (%, negative = inhibition) at 10uM” value: 12.8% for the first, -59% for the second.

Going from `N=C1/C(=C\c2coc3ccccc3c2=O)C(=O)N=C2SC=CN12` to `Cc1csc(CN(C)C(=O)CC2C(=O)NCCN2Cc2ccc(F)c(F)c2)n1` (centres unmarked), the “hERG current change (%, negative = inhibition) at 10uM” value falls from 15.3% to 6.02%.

Compared with `COCCCNC(=S)NCCNc1nc2cc(C)c(C)cc2cc1C#N`, `COc1cc2c(cc1OC)C(c1cccc(C)c1)CC(=O)N2` (centres unmarked) is lower in “hERG current change (%, negative = inhibition) at 10uM” value: -2.23% for the first, -10.5% for the second.
